Test results taken from PubChem BioAssay (NCATS).
Unmarked numbers belong to inactive results. Unless noted, the call rests on the fitted dose curve; in most records, active means well fitted curve in the direction sought with a large enough effect; inconclusive means small, poorly fitted or top-dose-only effect, or another doubt; inactive means no such curve, though single readings can be large; an effect the other way counts as inactive or inconclusive. Records with an inconclusive call do not appear.

Test system: not listed separately
Assay: qHTS Assay for Identification of Small Molecule Agonists for Hypoxia Response Element Signaling Pathway (AID 914; active means well fitted activation curve with a large enough effect in the signal ratio, with a control signal flat, not every such curve was filed as active; the % refers to the signal ratio; further: % of control where 0% means no effect)
Conditions: ME-180 (cervical carcinoma) HRE-bla reporter, beta-lactamase ratio, CoCl2, 17 h; stronger effect = higher value
Summary of the method: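 Read-out: CCF4 FRET ratio of 460nm to 530nm emission (excitation 405nm) after 2.5 hours at room temperature, taken from HRE-bla ME-180 cells that had been exposed to compound and EC50 CoCl2 for 17 hours.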

Row | Compound | activation [%]
1 | CC(C)CO/N=C1/C[C@@H](O)[C@@H](O)[C@@H]2[C@@H]3C(=O)N(C4CCCCC4)C(=O)[C@H]3CC[C@@H]12 | -7.25
2 | CSCC[C@@H]1NC(=O)C/C=C\[C@@H](C)COC(=O)[C@H](C)COC1=O | 5.76
3 | COc1ccc(COC(=O)N/N=C2/C[C@@H](O)[C@@H](O)[C@@H]3[C@@H]4C(=O)N(Cc5ccc6c(c5)OCO6)C(=O)[C@H]4CC[C@H]23)cc1 | -9.34
4 | O=C1C=C[C@@H](O)[C@H]2[C@@H]3C(=O)N(C[C@@H]4CCCO4)C(=O)[C@@H]3CC[C@H]12 | -2.79
5 | CO[C@H]1COC(=O)[C@H](C)COC(=O)[C@H](C)NC(=O)C/C=C\[C@H]1C | 5.98

Test system: not listed separately
Assay: Confirmation and Secondary Assay for Modulators of Hemoglobin Beta Chain Splicing at IVS2 705 locus (AID 930);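 further: HeLa cells stably expressing the EGFP-705 splicing reporter; GFP fluorescence per well restored by corrected splicing of the IVS2-705 intron in EGFP; % of control where 0% means no effect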
Conditions: HeLa EGFP-705 splicing reporter, GFP fluorescence, 48 h; series mostly up to 46.1 µM; activation: at the top concentration
Summary of the method: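 HeLa EGFP-705 reporter; 500 cells/well, o/n 37C 5% CO2; cpd 2 d; 488 ex/500-520 em laser scan; total peak GFP intensity/well. Ref: 500 nM […] antisense PNA.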

Row | Compound | activation [%]
6 | CC(=O)N1CCN(c2ccc(OCC3CO[C@@](Cn4ccnc4)(c4ccc(Cl)cc4Cl)O3)cc2)CC1 (stereo partly specified) | -0.512
7 | CC(=O)[C@]1(O)CCC2C3CC(C)C4=CC(=O)C=CC4(C)[C@@]3(F)C(O)C[C@]21C (stereo partly specified) | 4.32
8 | CC(C)(C)NCC(O)COc1cccc2c1CC(O)C(O)C2 (stereo unspecified) | 0.151
9 | CC(C)CC1C(=O)N2CCCC2C2(O)O[C@@](NC(=O)C3C=C4c5cccc6[nH]c(Br)c(c56)CC4N(C)C3)(C(C)C)C(=O)N12 (stereo partly specified) | 1.45
10 | Nc1ncn(C2OC(CO)C(O)C2O)c(=O)n1 (stereo unspecified) | 0.194
11 | CC1CC2C3CC(F)C4=CC(=O)C=C[C@@]4(C)[C@@]3(F)C(O)C[C@]2(C)[C@]1(O)C(=O)COC(=O)C(C)(C)C (stereo partly specified) | -0.802

Target: Alpha-galactosidase A (Homo sapiens) (UniProt P06280)
Sequence (P06280 whole entry, looked up): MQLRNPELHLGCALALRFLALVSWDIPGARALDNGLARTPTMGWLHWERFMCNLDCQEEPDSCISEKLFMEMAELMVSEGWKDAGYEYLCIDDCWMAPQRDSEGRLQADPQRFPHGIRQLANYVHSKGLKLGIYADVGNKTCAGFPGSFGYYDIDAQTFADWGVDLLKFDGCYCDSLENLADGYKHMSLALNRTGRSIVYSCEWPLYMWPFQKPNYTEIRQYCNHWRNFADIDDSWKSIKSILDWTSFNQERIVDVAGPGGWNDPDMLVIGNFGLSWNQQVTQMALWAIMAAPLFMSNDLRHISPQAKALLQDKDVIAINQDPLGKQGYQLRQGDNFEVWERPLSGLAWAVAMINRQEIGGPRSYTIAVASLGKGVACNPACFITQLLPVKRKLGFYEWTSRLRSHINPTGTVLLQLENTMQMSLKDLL
Assay: Counterscreen for Glucocerebrosidase Inhibitors: qHTS Assay for Human alpha-Galactosidase at pH 4.5 (AID 992); further: 0% is about no effect
Conditions: purified enzyme, fluorogenic substrate; series mostly up to 76.9 µM; activity change, negative = inhibition: at the top concentration
Summary of the method: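 Each compound is preincubated briefly with 2 nM enzyme before substrate addition (80 uM); plates then sit 20 min at ambient temperature, are quenched with 1M NaOH/1M glycine, and read fluorometrically.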

Row | Compound | activity change, negative = inhibition [%]
12 | Cc1cc(N2CCOCC2)nc2ccc(NC(=O)C3CCCCC3)cc12 | -18
13 | CCc1nnc(NC(=O)c2ccc(NS(=O)(=O)c3ccccc3)cc2)s1 | 4.33
14 | CCCCCCCCCN1C[C@H](O)[C@@H](O)[C@H](O)[C@H]1CO | 10
15 | CC(C)(C)Oc1ccccc1Nc1nc(NCCO)nc(N2CCCC2)n1 | -3
16 | COc1ccc(Cl)cc1Nc1nc(NCCO)nc(N2CCCC2)n1 | 1.33

Target: alpha-glucosidase (Oryza sativa, rice) (UniProt Q653V4)
Assay: Counterscreen for Glucocerebrosidase Inhibitors: qHTS Assay for Rice alpha-Glucosidase at pH 5.0 (AID 997);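 further: 0% = full activity with enzyme and -100% = basal without enzyme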
Conditions: rice alpha-glucosidase enzyme activity; series mostly up to 76.9 µM; activity change, negative = inhibition: at the top concentration
Summary of the method: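 Endpoint fluorogenic assay at pH 5.0: compounds (0.7 nM to 77 uM) titrated against 4 nM rice enzyme and 400 uM 4-MU-alpha-glucoside for 20 min at room temperature; NaOH/glycine stop, read ex 365/em 440 nm, Hill-fitted AC50.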

Row | Compound | activity change, negative = inhibition [%]
17 | Cc1cc(N2CCOCC2)nc2ccc(NC(=O)C3CCCCC3)cc12 | 22.3
18 | CCc1nnc(NC(=O)c2ccc(NS(=O)(=O)c3ccccc3)cc2)s1 | -12
19 | CCCCCCCCCN1C[C@H](O)[C@@H](O)[C@H](O)[C@H]1CO | -99.3
20 | CC(C)(C)Oc1ccccc1Nc1nc(NCCO)nc(N2CCCC2)n1 | -2.5
21 | COc1ccc(Cl)cc1Nc1nc(NCCO)nc(N2CCCC2)n1 | -9.33
